Values joined by “and” are separate entries in the source; they are usually repeats but may differ in a detail not shown here. Equal entries are not always repeated. Results filed as inconclusive are left out. Some compounds were tested as several samples or in several runs, with calls that do not always agree. Active and inactive are the calls of the source. Calls come from the whole dose curve; as a rule, active = well fitted curve in the direction sought with a large enough effect; inconclusive = small, poorly fitted or top-dose-only effect, or another doubt; inactive = no such curve, though single readings can be large; an effect the other way counts as inactive or inconclusive.

Results on 27 molecules are retold here after PubChem BioAssay (NCATS).

The nature of experiment [1]: Viability qHTS for spleen associated tyrosine kinase inhibitor (SYKi) naive MV4-11 cells (AID 1963823). Note: nearly all actives have a fitted effect of over 40% in size. To be noted: MV4-11 AML viability, CellTiter-Glo luminescence, 72 h; series mostly up to 45 µM. An outline of the steps: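 Luminescence from CellTiter-Glo, developed 10 min at room temperature, gave viability of MV4-11 cells never exposed to SYK inhibitor. Cells (500/well) had been incubated with compounds for 72 hr under standard culture conditions.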

Experiment [2] in a line: Cellular viability qHTS for adrenocortical cancer (ACC) cell line SW-13 (AID 1963989).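 For activity (max response): cells grown in serum-free medium with ITS supplement; % is set by controls: 0 for no effect and ±100 for the full control effect.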 Note: nearly all actives have a fitted effect of over 65% in size. The following applies: SW-13 ACC cells viability, CellTiter-Glo, 48 h; activity (max response): stronger effect = lower value. An outline of the steps: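 Viability was read as CellTiter-Glo luminescence after 48 h compound treatment (up to 46 uM final) of SW-13 cells grown serum-free; titration curves were fit with a four-parameter logistic model to give IC50 and efficacy.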

Experiment [3] can be described thus: Cellular viability qHTS for adrenocortical cancer (ACC) cell line NCI-H295R (AID 1963990).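 For activity change, negative = viability loss: 0% = DMSO only wells and -100% = full killing with cytotoxic reference compound.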 Note: nearly all actives have a fitted effect of over 60% in size. To be noted: CellTiter-Glo ATP luminescence, 48 h; series mostly up to 46.1 µM. An outline of the steps: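 CellTiter-Glo ATP luminescence, read 48 h after compound addition, measured viability of NCI-H295R adrenocortical cells grown serum-free with ITS. Final concentrations spanned up to 46 uM. Data normalized to DMSO and doxorubicin, fitted for IC50 and maximal response.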
Potency is the fitted concentration of half-maximal effect.

Turning to `CN1CCN(C(=O)[C@H]2[C@@H](C(=O)O)[C@H]3CC[C@@H]2O3)CC1`, the viability (% of control) in experiment [1] is 78.3% [at 9.25 µM] (inactive). For the same molecule, the activity (max response) in experiment [2] is -7.83% (inactive). Also, the activity change, negative = viability loss in experiment [3] was 2.26% [at 9.17 µM] (inactive).

`N#CC1(c2ccc(F)cc2)CCC(=O)CC1`: the Potency result in experiment [1] and in experiment [3] was “inactive” each time. Further, the activity (max response) in experiment [2] was 6.7% (inactive).

Consider `O=C1c2cccc(O)c2C(=O)c2c(O)cccc21`, for which the Potency result in experiment [1] and in experiment [3] was “inactive” throughout. In addition, in experiment [2], the activity (max response) is 1.51% (inactive).

With `CC1(C)[C@@H](O)CC[C@]2(C)[C@H]3C(=O)C=C4[C@@H]5C[C@@](C)(C(=O)O)CC[C@]5(C)CC[C@@]4(C)[C@]3(C)CC[C@@H]12`, the Potency result in experiment [1] and in experiment [3] was “inactive” in each case. In experiment [2], the activity (max response) was 3.49% (inactive).

With `O=C(O)C1=CO[C@@H](O[C@@H]2O[C@H](CO)[C@@H](O)[C@H](O)[C@H]2O)[C@@H]2C(CO)=CC[C@H]12`, in experiment [1], the Potency is 10.1 µM (active) and inactive. Besides, the activity (max response) in experiment [2] is 7.35% (inactive). The Potency result in experiment [3] is “inactive”.

Consider `CC(C)=CCC[C@@](C)(O)[C@H]1CC=C(C)CC1`, for which the Potency entry in experiment [1] and in experiment [3] was “inactive” each time. The activity (max response) in experiment [2] was 18.9% (inactive).

As to `CSC[C@H]1CN(Cc2c[nH]c3c(N)ncnc23)C[C@@H]1O`, the Potency entry in experiment [1] and in experiment [3] was “inactive” in each case. For the same molecule, the activity (max response) in experiment [2] is -14.7% (inactive).

Regarding `CC(=O)OCC(=O)[C@@]1(O)CC[C@H]2[C@@H]3CCC4=CC(=O)C=C[C@]4(C)[C@H]3[C@@H](O)C[C@@]21C`, the Potency result in experiment [1] and in experiment [3] was “inactive” throughout. In addition, the activity (max response) in experiment [2] is 1.48% (inactive) and -12.4% (inactive).

For the molecule `COC(=O)N(C)c1c(N)nc(-c2nn(Cc3ccccc3F)c3ncccc23)nc1N`, the Potency entry in experiment [1] and in experiment [3] was “inactive” each time. The activity (max response) in experiment [2] is -4.16% (inactive).

As for `FC(F)(F)c1ccccc1-n1ccnc1`, the Potency entry in experiment [1] and in experiment [3] was “inactive” each time. Also, the activity (max response) in experiment [2] is 17.5% (inactive).

Regarding `Nc1ccc(S(=O)(=O)NC(=O)c2ccccc2)cc1`, the Potency entry in experiment [1] and in experiment [3] was “inactive” in each case. In addition, the activity (max response) in experiment [2] was 4.69% (inactive).

With `Cc1ncc(CSSCc2cnc(C)c(O)c2CO)c(CO)c1O`, the Potency result in experiment [1] and in experiment [3] was “inactive” each time. The activity (max response) in experiment [2] was 9.04% (inactive).

With `COc1ccc(-c2cc(=S)ss2)cc1`, the Potency result in experiment [1] and in experiment [3] was “inactive” throughout. For the same molecule, the activity (max response) in experiment [2] was -5.69% (inactive).

Turning to `CCN1CCC[C@H]1CNC(=O)c1c(OC)ccc(Br)c1OC`, the Potency in experiment [1] was 6.68 µM (active). Besides, the activity (max response) in experiment [2] is -0.795% (inactive). Besides, the Potency result in experiment [3] was “inactive”.

With `CC[C@H]1OC(=O)[C@H](C)[C@@H](O[C@H]2C[C@@](C)(OC)[C@@H](O)[C@H](C)O2)[C@H](C)[C@@H](O[C@@H]2O[C@H](C)C[C@H](N(C)C)[C@H]2O)[C@](C)(O)C[C@@H](C)C(=O)[C@H](C)[C@@H](O)[C@]1(C)O`, the Potency entry in experiment [1] and in experiment [3] was “inactive” each time. Besides, the activity (max response) in experiment [2] was 4.41% (inactive).

On to `C[C@H]1[C@H](C)CC[C@]2(C(=O)O)CC[C@]3(C)C(=CC[C@@H]4[C@@]5(C)CC[C@H](O)C(C)(C)[C@@H]5CC[C@]43C)[C@H]12`, for which, in experiment [1], the Potency is 23.5 µM (active). Also, in experiment [2], the activity (max response) is -4.55% (inactive). In addition, the Potency entry in experiment [3] is “inactive”.

With `CN(C(=O)c1c(O)c2ccccc2n(C)c1=O)c1ccccc1`, the Potency result in experiment [1] and in experiment [3] was “inactive” in each case. The activity (max response) in experiment [2] is 3.23% (inactive) and -16.1% (inactive).

`C[C@@H](O[C@H]1OCCN(Cc2n[nH]c(=O)[nH]2)[C@@H]1c1ccc(F)cc1)c1cc(C(F)(F)F)cc(C(F)(F)F)c1`: the Potency in experiment [1] is 16.6 µM (active); in experiment [2], 22.4 µM (active); in experiment [3], 25.1 µM (active).

Regarding `CC(N)C(=O)OC(C)(C)Cc1ccc(Cl)cc1` (stereo unspecified), the Potency entry in experiment [1] and in experiment [3] was “inactive” throughout. Also, in experiment [2], the activity (max response) is 12.9% (inactive).

For the molecule `Cc1nnc(C(C)C)n1C1CC2CCC(C1)N2CCC(NC(=O)C1CCC(F)(F)CC1)c1ccccc1` (stereo unspecified), the Potency result in experiment [1] and in experiment [3] was “inactive” in each case. Also, the activity (max response) in experiment [2] is -4.92% (inactive).

As to `COc1cc(C=C2CCC/C(=C\c3ccc(O)c(OC)c3)C2=O)ccc1O`, the Potency in experiment [1] is 3.76 µM (active); in experiment [2], 4.61 µM (active); in experiment [3], 7.31 µM (active).

Consider `CC(=O)N1CCN(c2ccc(O)cc2)CC1`, for which the Potency result in experiment [1] and in experiment [3] was “inactive” throughout. For the same molecule, the activity (max response) in experiment [2] is 7.26% (inactive).

Consider `O=C(O)CN1C(=O)c2cccc3cccc(c23)C1=O`, for which the Potency entry in experiment [1] and in experiment [3] was “inactive” throughout. Moreover, the activity (max response) in experiment [2] is -3.53% (inactive).

As to `COc1ccccc1N1CCN(CCCCNC(=O)c2ccc(-c3ccc(C(C)=O)cc3)cc2)CC1`, the Potency entry in experiment [1] and in experiment [3] was “inactive” each time. Moreover, the activity (max response) in experiment [2] is -20.9% (inactive).

As to `CN1C(N)=N[C@](C)(c2cc(NC(=O)c3ccc(F)cn3)ccc2F)CS1(=O)=O`, the Potency result in experiment [1] and in experiment [3] was “inactive” in each case. For the same molecule, the activity (max response) in experiment [2] is -4.84% (inactive).

For the molecule `COCc1c(C(C)C)nc(C(C)C)c(/C=C/[C@@H](O)C[C@@H](O)CC(=O)O)c1-c1ccc(F)cc1`, the Potency is 0.168 µM (active) in experiment [1], 2.59 µM (active) in experiment [2] and 1.16 µM (active) in experiment [3].

With `COc1cc2c(cc1OCCCN1CCCC1)N=C(N)C21CCC1`, the Potency entry in experiment [1] and in experiment [3] was “inactive” in each case. Also, the activity (max response) in experiment [2] was -9.17% (inactive).
